According to PubChem BioAssay (EPA / NIEHS):
Where “and” joins values, the source holds several entries; their conditions need not be identical. Identical values can stand only once. A structure can be active in one record and inactive in another. Calls of active or inactive are those of the source. The calls were made as follows: active = hit-call score of the fitted dose curve at least 0.9, where 1 is the maximum; inactive = score below 0.9.

Columns and labels:
[1] = CEETOX_H295R_ANDR: CeeTox H295R High-throughput Steroidogenesis Assay for Androstenedione (ANDR) (AID 2283436); conditions: actives raise or lower the signal
Method in brief: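 Steroidogenesis in H295R adrenal cells after 48 h dosing; androstenedione quantified by LC-MS/MS, with DMSO as negative control and baseline for bidirectional curve fitting.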

[2] = CEETOX_H295R_CORTIC: CeeTox H295R High-throughput Steroidogenesis Assay for Corticosterone (CORTIC) (AID 2283437); conditions: actives raise or lower the signal;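 also: corticosterone secreted into medium quantified by mass spectrometry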;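 as to AC50: human H295R adrenal cells prestimulated with forskolin before chemical exposure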
Method in brief: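 Steps: seed H295R, adhere overnight; 10 uM forskolin 48 h; replace with chemical (0.1% DMSO) 48 h; extract medium with MTBE; quantify corticosterone by HPLC-MS/MS; score bidirectionally vs DMSO.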

[3] = CEETOX_H295R_CORTISOL: CeeTox H295R High-throughput Steroidogenesis Assay for Cortisol (AID 2283438); conditions: actives raise or lower the signal
Method in brief: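 Cortisol synthesis by H295R cells is measured 48 h after chemical dosing, following a 48 h stimulation with 10 uM forskolin. Hormone is extracted and quantified by HPLC-MS/MS, and activity is fitted bidirectionally against the DMSO control.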

[4] = CEETOX_H295R_DOC: CeeTox H295R High-throughput Steroidogenesis Assay for DOC (AID 2283439); conditions: actives raise or lower the signal
Method in brief: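 Steps: seed H295R, adhere overnight; 10 uM forskolin 48 h; replace with chemical medium (0.1% DMSO) 48 h; collect medium, MTBE extraction, HPLC-MS/MS for DOC. Viability then checked by MTT; cytotoxic chemicals diluted until viability ≥70%.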

[5] = CEETOX_H295R_ESTRADIOL: CeeTox H295R High-throughput Steroidogenesis Assay for Estradiol (AID 2283440); conditions: actives raise or lower the signal;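 also: estradiol secreted into medium quantified by LC-MS/MS after dansyl derivatisation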
Method in brief: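 Estradiol in spent medium measured by LC-MS/MS after dansyl chloride derivatisation. Forskolin-primed (10 uM, 48 h) human adrenal H295R cells received test chemical 48 h at 0.1% DMSO; concentrations lowered until MTT viability >/=70%.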

[6] = CEETOX_H295R_ESTRONE: CeeTox H295R High-throughput Steroidogenesis Assay for Estrone (AID 2283441); conditions: actives raise or lower the signal;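 as to AC50: human adrenal H295R cells prestimulated with forskolin for two days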
Method in brief: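 Estrone secreted into medium quantified by LC-MS/MS after dansyl chloride derivatization, following 48 h chemical exposure (0.1% DMSO final) of forskolin-prestimulated (10 uM, 48 h) H295R cells; gain or loss fitted against DMSO; MTT viability in same wells.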

[7] = CEETOX_H295R_PROG: CeeTox H295R High-throughput Steroidogenesis Assay for Progesterone (PROG) (AID 2283442); conditions: actives raise or lower the signal;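 as to AC50: human H295R adrenal cells primed with 10 µM forskolin before dosing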
Method in brief: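 Progesterone secreted by human H295R cells was measured by LC-MS/MS following 48 h chemical exposure at 0.1% DMSO, preceded by 48 h forskolin (10 uM) stimulation. Same-well MTT viability; cytotoxic concentrations diluted 10- or 100-fold and retested.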

[8] = read-out: Tumor necrosis factor receptor superfamily member 6 (Homo sapiens) (UniProt P25445); test: LTEA_HepaRG_FAS: Life Technologies and Expression Analysis (LTEA) Assay for Fas cell surface death receptor (FAS) using HepaRG (AID 2283447); conditions: mRNA level, 48 h; actives raise or lower the signal
Method in brief: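 Differentiated human HepaRG cells, pre-cultured 48 h, were exposed in duplicate for 48 h to 8-point half-log concentrations (top 100 uM, 0.5% DMSO) in serum-free induction medium; FAS mRNA measured by qRT-PCR, normalized to ACTB/GAPDH/POLR2A, bidirectional fit versus DMSO.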

[9] = read-out: Fatty acid synthase (Homo sapiens) (UniProt P49327); test: LTEA_HepaRG_FASN: Life Technologies and Expression Analysis (LTEA) Assay for Fatty Acid Synthase (FASN) using HepaRG (AID 2283448); conditions: mRNA level, 48 h; actives raise or lower the signal
Method in brief: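 Cells were plated, cultured 48 h, switched to serum-free induction medium, then dosed in duplicate (max 100 uM, half-log dilutions, 0.5% DMSO) for 48 h. RNA was then isolated and FASN quantified by qRT-PCR.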

[10] = read-out: Cyclin D2 (CCND2), CCND2 (gene 894); test: LTEA_HepaRG_CCND2: Life Technologies and Expression Analysis (LTEA) Assay for Cyclin D2 (CCND2) using HepaRG (AID 2283449); conditions: mRNA level, 48 h; actives raise or lower the signal;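 also: CCND2 transcript measured by TaqMan qRT-PCR and normalised to three housekeeping genes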
Method in brief: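 In this HepaRG study, an eight-point concentration series (max 100 uM, 0.5% DMSO) is applied for 48 h. CCND2 mRNA change is derived by qRT-PCR normalised to ACTB, GAPDH and POLR2A.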

Measured: AC50

Chain of Fatty acid synthase (Homo sapiens) (P49327 whole entry, looked up): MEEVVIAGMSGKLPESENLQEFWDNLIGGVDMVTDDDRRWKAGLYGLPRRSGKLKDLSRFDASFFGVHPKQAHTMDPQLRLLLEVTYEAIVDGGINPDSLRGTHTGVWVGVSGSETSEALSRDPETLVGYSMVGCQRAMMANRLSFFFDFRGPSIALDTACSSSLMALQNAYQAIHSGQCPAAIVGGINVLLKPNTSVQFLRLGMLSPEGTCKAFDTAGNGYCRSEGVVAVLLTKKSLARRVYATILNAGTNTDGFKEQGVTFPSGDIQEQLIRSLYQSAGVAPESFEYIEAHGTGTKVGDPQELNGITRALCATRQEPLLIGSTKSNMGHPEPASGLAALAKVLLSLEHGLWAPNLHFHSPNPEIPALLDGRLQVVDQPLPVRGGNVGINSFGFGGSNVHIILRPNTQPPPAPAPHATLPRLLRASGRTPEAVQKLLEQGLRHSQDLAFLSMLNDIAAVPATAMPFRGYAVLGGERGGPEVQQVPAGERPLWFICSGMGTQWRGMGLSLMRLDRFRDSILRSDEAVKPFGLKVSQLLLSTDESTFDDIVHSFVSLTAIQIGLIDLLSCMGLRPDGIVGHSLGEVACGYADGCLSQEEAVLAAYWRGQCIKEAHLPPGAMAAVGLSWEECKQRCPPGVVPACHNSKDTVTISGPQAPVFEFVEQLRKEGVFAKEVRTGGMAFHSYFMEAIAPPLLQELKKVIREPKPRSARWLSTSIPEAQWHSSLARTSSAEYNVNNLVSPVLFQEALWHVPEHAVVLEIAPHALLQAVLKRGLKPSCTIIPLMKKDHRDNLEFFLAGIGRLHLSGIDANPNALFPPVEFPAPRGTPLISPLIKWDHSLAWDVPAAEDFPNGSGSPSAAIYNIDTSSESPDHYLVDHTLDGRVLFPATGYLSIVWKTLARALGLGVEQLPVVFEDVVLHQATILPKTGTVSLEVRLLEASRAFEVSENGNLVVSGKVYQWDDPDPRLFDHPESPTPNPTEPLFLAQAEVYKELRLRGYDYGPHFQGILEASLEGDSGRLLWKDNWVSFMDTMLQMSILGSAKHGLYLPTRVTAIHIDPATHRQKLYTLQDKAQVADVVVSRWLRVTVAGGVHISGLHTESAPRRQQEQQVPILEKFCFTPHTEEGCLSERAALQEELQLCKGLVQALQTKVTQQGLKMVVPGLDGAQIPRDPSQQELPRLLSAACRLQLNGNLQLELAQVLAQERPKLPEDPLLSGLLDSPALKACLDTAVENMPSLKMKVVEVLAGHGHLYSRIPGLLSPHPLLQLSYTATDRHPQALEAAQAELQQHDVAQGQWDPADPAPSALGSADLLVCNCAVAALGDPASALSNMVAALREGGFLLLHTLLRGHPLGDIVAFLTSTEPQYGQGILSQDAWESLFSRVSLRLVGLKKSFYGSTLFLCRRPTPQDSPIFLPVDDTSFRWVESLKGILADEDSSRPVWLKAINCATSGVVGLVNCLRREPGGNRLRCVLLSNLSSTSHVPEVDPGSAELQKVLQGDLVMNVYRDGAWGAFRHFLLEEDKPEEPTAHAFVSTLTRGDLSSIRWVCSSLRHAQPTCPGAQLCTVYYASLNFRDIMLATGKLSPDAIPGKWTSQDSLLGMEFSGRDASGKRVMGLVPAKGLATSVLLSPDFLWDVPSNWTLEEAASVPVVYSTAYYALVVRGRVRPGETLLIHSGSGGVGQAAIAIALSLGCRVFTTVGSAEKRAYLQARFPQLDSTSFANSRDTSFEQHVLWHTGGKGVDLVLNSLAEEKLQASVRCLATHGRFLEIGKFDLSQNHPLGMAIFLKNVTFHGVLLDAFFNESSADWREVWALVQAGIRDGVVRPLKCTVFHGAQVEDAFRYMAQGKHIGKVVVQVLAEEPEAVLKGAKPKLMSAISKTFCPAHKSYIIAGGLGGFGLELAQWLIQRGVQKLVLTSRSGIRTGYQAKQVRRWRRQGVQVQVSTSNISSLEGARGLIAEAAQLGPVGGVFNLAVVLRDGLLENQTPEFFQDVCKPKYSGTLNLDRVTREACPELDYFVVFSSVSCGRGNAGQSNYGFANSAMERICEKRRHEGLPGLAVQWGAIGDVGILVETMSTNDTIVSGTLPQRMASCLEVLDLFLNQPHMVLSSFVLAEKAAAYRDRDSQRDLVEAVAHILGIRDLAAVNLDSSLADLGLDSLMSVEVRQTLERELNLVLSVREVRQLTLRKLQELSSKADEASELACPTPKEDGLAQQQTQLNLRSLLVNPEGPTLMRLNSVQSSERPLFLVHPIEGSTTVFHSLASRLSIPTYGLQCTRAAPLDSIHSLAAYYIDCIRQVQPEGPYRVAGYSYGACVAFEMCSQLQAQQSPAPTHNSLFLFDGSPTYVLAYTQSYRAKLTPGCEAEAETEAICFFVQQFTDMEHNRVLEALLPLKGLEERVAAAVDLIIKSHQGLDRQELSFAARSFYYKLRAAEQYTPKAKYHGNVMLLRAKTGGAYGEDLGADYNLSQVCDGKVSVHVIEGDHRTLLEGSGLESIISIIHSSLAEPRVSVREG

CCC(C)(C)C(=O)OC1=C(c2ccc(Cl)cc2Cl)C(=O)OC12CCCCC2
active: [4] 0.739 µM | [7] 0.593 µM | [9] 15.1 µM
inactive: all other assays above

CC1(C)C(C=C(Cl)Cl)C1C(=O)OC(C#N)c1ccc(F)c(Oc2ccccc2)c1 (configuration not stated)
not listed: [1]
inactive: all other assays above

CNC(=O)Oc1ccccc1OC(C)C
not listed: [1]
inactive: all other assays above

Oc1ccc(Cl)cc1Cc1ccccc1
active: [1] 78 µM | [4] 39.9 µM | [9] 87.9 µM and 74.3 µM and 81.6 µM
not listed: [5] | [6]
inactive: all other assays above

Oc1cc(Cl)ccc1Oc1ccc(Cl)cc1Cl
inactive: [2] | [3] | [4] | [7] | [8] | [9] | [10]
active: [9] 69.9 µM

O=C(NC(=O)c1c(F)cccc1F)Nc1ccc(OC(F)(F)C(F)OC(F)(F)F)c(Cl)c1 (configuration not stated)
active: [9] 8.63 µM
not listed: [1]
inactive: all other assays above

C[C@H]1[C@H](c2ccc(Cl)cc2)SC(=O)N1C(=O)NC1CCCCC1
active: [8] 90.5 µM
not listed: [10]
inactive: all other assays above

CNC(=O)/C=C(\C)OP(=O)(OC)OC
not listed: [1]
inactive: all other assays above

CCCN(CCOc1c(Cl)cc(Cl)cc1Cl)C(=O)n1ccnc1
active: [2] 0.0122 µM | [3] 0.355 µM | [4] 0.0358 µM | [7] 0.211 µM | [9] 77.4 µM
inactive: [8] | [10]

CCC(C)Nc1c([N+](=O)[O-])cc(C(C)(C)C)cc1[N+](=O)[O-] (configuration not stated)
active: [3] 78.1 µM | [4] 87.1 µM | [7] 88.3 µM
not listed: [1]
inactive: all other assays above

CCCN(CCC)c1c([N+](=O)[O-])cc(C(F)(F)F)cc1[N+](=O)[O-]
inactive: [1] | [7] | [8] | [9] | [10]

CCN(CC)C(=O)SCc1ccc(Cl)cc1
inactive: [2] | [3] | [7] | [8] | [9]
active: [4] 22.6 µM

O=[N+]([O-])/N=C1\NCCN1Cc1ccc(Cl)nc1
active: [9] 20.6 µM
inactive: all other assays above

CC(C)N(C(=O)COc1nnc(C(F)(F)F)s1)c1ccc(F)cc1
not listed: [1]
inactive: all other assays above

C#CCN1C(=O)COc2cc(F)c(N3C(=O)C4=C(CCCC4)C3=O)cc21
not listed: [10]
inactive: all other assays above

N#Cc1c(Cl)c(Cl)c(Cl)c(C#N)c1Cl
active: [9] 35.5 µM
not listed: [1]
inactive: all other assays above

CCc1ccc(C(=O)NN(C(=O)c2cc(C)cc(C)c2)C(C)(C)C)cc1
not listed: [1]
inactive: all other assays above

O=[N+]([O-])c1c(Cl)c(Cl)c(Cl)c(Cl)c1Cl
inactive: all assays above

O=C(O)COc1ccc(Cl)cc1Cl
not listed: [1] | [5] | [6]
inactive: all other assays above

COc1nn(CSP(=S)(OC)OC)c(=O)s1
active: [2] 33.1 µM | [4] 40.2 µM | [5] 11.5 µM | [6] 21.4 µM | [7] 38.2 µM
inactive: [3] | [8] | [9] | [10]

COP(=S)(OC)Oc1ccc(SC)c(C)c1
not listed: [1] | [9]
inactive: all other assays above

CC(C)(C)C(O)/C(=C\c1ccc(Cl)cc1Cl)n1cncn1 (configuration not stated)
active: [9] 80.6 µM
not listed: [1]
inactive: all other assays above

CCOCN(C(=O)CCl)c1c(C)cccc1CC
inactive: [8] | [10]
active: [9] 90.8 µM

O=C(O)C(F)(F)C(F)(F)C(F)(F)C(F)(F)C(F)(F)C(F)(F)C(F)(F)F
inactive: [8] | [9] | [10]

CNC(=O)Oc1cccc(N=CN(C)C)c1
active: [7] 35.9 µM
inactive: [5] | [6] | [8] | [9] | [10]

N#CN
inactive: [8] | [9] | [10]

O=C(Nc1ccccc1)Nc1cnns1
active: [9] 72.7 µM
inactive: [8]

CC(C)(C)C(O)C(Oc1ccc(Cl)cc1)n1cncn1 (configuration not stated)
inactive: [7] | [8] | [10]
active: [9] 32.7 µM and 50 µM and 27.9 µM

COP(=O)(OC)OC=C(Cl)Cl
inactive: [8] | [9] | [10]

CC[C@H](C)[C@H]1O[C@]2(C=C[C@@H]1C)C[C@@H]1C[C@@H](C/C=C(\C)[C@@H](O[C@H]3C[C@H](OC)[C@@H](O[C@H]4C[C@H](OC)[C@@H](O)[C@H](C)O4)[C@H](C)O3)[C@@H](C)/C=C/C=C3\CO[C@@H]4[C@H](O)C(C)=C[C@@H](C(=O)O1)[C@]34O)O2 (tested in a mixture with another compound)
inactive: [2] | [3] | [4] | [7]
active: [9] 11.4 µM

CCC(C)(NC(=O)c1cc(Cl)c(C)c(Cl)c1)C(=O)CCl (configuration not stated)
active: [8] 92.4 µM
inactive: [9] | [10]

Cc1[nH]c(=O)n(C(C)(C)C)c(=O)c1Cl
active: [9] 68.9 µM
inactive: [8] | [10]

O=S(=O)(O)C(F)(F)C(F)(F)C(F)(F)C(F)(F)C(F)(F)C(F)(F)C(F)(F)C(F)(F)F
active: [9] 81.5 µM and 71.8 µM and 73.8 µM
inactive: [8] | [10]

COP(=S)(OC)Oc1ccc([N+](=O)[O-])cc1
active: [7] 9.85 µM
inactive: [5] | [6] | [8] | [9] | [10]

CC1(c2ccc(Oc3ccccc3)cc2)OC(=O)N(Nc2ccccc2)C1=O (configuration not stated)
active: [8] 1.02 µM | [9] 42.4 µM

OCCOc1ccccc1
inactive: [8] | [9] | [10]

CC(C)OC(=O)Nc1cccc(Cl)c1
inactive: [5] | [7] | [8] | [9]
active: [6] 15.6 µM

O=C(O)CCCOc1ccc(Cl)cc1Cl
inactive: [8] | [9] | [10]

O=S1OCC2C(CO1)C1(Cl)C(Cl)=C(Cl)C2(Cl)C1(Cl)Cl (configuration not stated)
inactive: [8] | [9]

ClC1C(Cl)C(Cl)C(Cl)C(Cl)C1Cl (configuration not stated)
inactive: [8] | [9] | [10]

CN1CSC(=S)N(C)C1
inactive: [8] | [9] | [10]

CNC(=O)CSP(=S)(OC)OC
inactive: [5] | [6] | [7] | [8] | [9] | [10]

CCOC1Oc2ccc(OS(C)(=O)=O)cc2C1(C)C (configuration not stated)
inactive: [8] | [9] | [10]

O=C1c2ccccc2C(=O)N1SC(Cl)(Cl)Cl
inactive: [5] | [6] | [7] | [8] | [9] | [10]

Clc1ccccc1-c1nnc(-c2ccccc2Cl)nn1
inactive: [5] | [6] | [7] | [8]
active: [9] 24.7 µM
